Results filed as inconclusive are left out. Activity calls are given as the source filed them. Rule for the calls, unless noted: active = hit-call score of the fitted dose curve at least 0.9, where 1 is the maximum; inconclusive = response in the unintended direction; inactive = score below 0.9.

Assay [1] addresses Voltage-dependent N-type calcium channel subunit alpha-1B (Rattus norvegicus) (UniProt Q02294). Nature of the assay: NVS_IC_rCaChN: NovaScreen (NVS) Ion Channel Assay for rat Calcium Channel, Type N (CaChN) (AID 2283317).
The target of assay [2] is bovine Estrogen Receptor (ER), ESR1 (gene 407238) (UniProt P49884). As to the kind of experiment: NVS_NR_bER: NovaScreen (NVS) Nuclear Receptor Binding Assay for bovine Estrogen Receptor (ER) (AID 2283345).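 Note: actives lower the bound radioligand count which means they displace the ER ligand.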 Put shortly:
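Bovine uterine membranes; tritiated or iodinated radioligand; competitive displacement; 18 h; scintillation read; DMSO negative control; 25 uM duplicates, then concentration series for actives.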

For assay [3], the target named is Estrogen receptor (Homo sapiens) (UniProt P03372). Nature of the assay: NVS_NR_hER: NovaScreen (NVS) Nuclear Receptor Binding Assay for human Estrogen Receptor (ER) (AID 2283348). Put shortly:
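Cell-free MCF7-derived ER preparation, specific radioligand displaced by test compound, read by scintillation counting 18 h post-dosing. Duplicate single-point 25 uM screen, then concentration-response confirmation; DMSO baseline.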

Assay [4] can be described thus: TOX21_p53_BLA_p2_viability: Viability Assessment in the Tox21 HCT-116 p53 Agonism Beta-lactamase Assay, Phase 2 (AID 2283591).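 Note: compound exposure lasted 16 h at 37 °C; actives lower the ATP signal meaning cytotoxicity.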 Put shortly:
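Cytotoxicity readout: CellTiter-Glo ATP luminescence, 30 min at room temperature, after the beta-lactamase read. Cells were HCT116 exposed 16 h at 37C to compounds pin-transferred at 217-fold dilution from DMSO stocks.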

For assay [5], the target named is Cellular tumor antigen p53 (Homo sapiens) (UniProt P04637). As to the kind of experiment: TOX21_p53_BLA_p2_ratio: Tox21 HCT-116 p53 Agonism Beta-lactamase Assay, Ratio, Phase 2 (AID 2283592). The procedure, abridged:
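Read-out is the blue/green (460/530 nm, 405 nm excitation) ratio after 2 h CCF4-AM loading, fitted as gain versus DMSO. Compounds, pinned at 217-fold dilution from DMSO stocks, stayed 16 h on HCT-116 beta-lactamase reporter cells seeded 5 h earlier.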

A short description of assay [6]: TOX21_p53_BLA_p3_viability: Viability Assessment in the Tox21 HCT-116 p53 Agonism Beta-lactamase Assay, Phase 3 (AID 2283593).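 Note: cells exposed to compound for 16 h before reading.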 The procedure, abridged: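 Cellular ATP was quantified by CellTiter-Glo luminescence, read after 30 min at room temperature. Beforehand, HCT116 cells (4000/well) received compound 5 h post-seeding, 217-fold diluted from DMSO, then incubated 16 h at 37C.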

In assay [7] the target is Cellular tumor antigen p53 (Homo sapiens) (UniProt P04637). Nature of the assay: TOX21_p53_BLA_p3_ratio: Tox21 HCT-116 p53 Agonism Beta-lactamase Assay, Ratio, Phase 3 (AID 2283596). The procedure, abridged:
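Cells were seeded at 4000/well, rested 5 h at 37C, then dosed with DMSO compound solutions (217-fold dilution) for 16 h. CCF4-AM substrate was loaded for 2 h at room temperature, and the 460/530 nm emission ratio was fitted for gain of signal versus DMSO.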

The nature of assay [8]: TOX21_p53_BLA_p4_viability: Viability Assessment in the Tox21 HCT-116 p53 Agonism Beta-lactamase Assay, Phase 4 (AID 2283597).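 Note: hits lower the luminescence signal meaning cytotoxicity.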 Put shortly: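 Cytotoxicity as reduced cellular ATP (CellTiter-Glo luminescence, 30 min room temperature), measured in the same wells following the CCF4 FRET p53 reading. Human HCT-116 cells received compounds in DMSO (217-fold dilution) for 16 h.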

For assay [9], the target named is Cellular tumor antigen p53 (Homo sapiens) (UniProt P04637). Nature of the assay: TOX21_p53_BLA_p5_ratio: Tox21 HCT-116 p53 Agonism Beta-lactamase Assay, Ratio, Phase 5 (AID 2283599). The procedure, abridged:
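Beta-lactamase reporter ratio (blue 460 nm over green 530 nm, 405 nm excitation) after 2 h CCF4-AM loading, in HCT-116 cells exposed 16 h at 37 C to compounds pinned at 217-fold dilution. Increases relative to DMSO baseline scored.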

Assay [10] in a line: TOX21_p53_BLA_p5_viability: Viability Assessment in the Tox21 HCT-116 p53 Agonism Beta-lactamase Assay, Phase 5 (AID 2283600). Put shortly: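 Viability came from CellTiter-Glo ATP luminescence, read after 30 min at room temperature. Before this, HCT-116 p53-bla cells (4000/well) had 16 hours of compound exposure at 37C, with DMSO stocks diluted 217-fold on transfer.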
In assay [11] the target is Cellular tumor antigen p53 (Homo sapiens) (UniProt P04637). As to the kind of experiment: TOX21_p53_BLA_p4_ratio: Tox21 HCT-116 p53 Agonism Beta-lactamase Assay, Ratio, Phase 4 (AID 2283601). Put shortly:
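Signal is the blue/green (460nm/530nm) ratio of cleaved versus uncleaved CCF4-AM substrate, read after 2 h substrate loading. Cells were HCT116 carrying the p53-responsive beta-lactamase reporter, dosed 16 h at 37C, 5% CO2; CellTiter-Glo measured in parallel.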

Assay [12] can be described thus: CCTE_Harrill_HTTr_Viability_MCF7: CCTE's 6-hour Cell Viability Assessment for the High-Throughput Transcriptomics (HTTr) Platform, in MCF-7 cells cultured in DMEM + 10% fetal bovine serum, Harrill Lab (AID 2284010; active = hit-call score of the fitted dose curve at least 0.9, where 1 is the maximum; inactive = score below 0.9). The procedure, abridged:
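Read-out is propidium iodide gain of signal by high-content imaging, reflecting membrane integrity loss. Measurements are taken 6 h after dosing, eight concentrations per chemical, with DMSO serving as baseline for bidirectional curve fitting.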

Assay [13] is described as follows: CCTE_Harrill_HTTr_Apoptosis_MCF7: CCTE's 6-hour Apoptosis Assessment for the High-Throughput Transcriptomics (HTTr) Platform, in MCF-7 cells cultured in DMEM + 10% fetal bovine serum, Harrill Lab (AID 2284011; active = hit-call score of the fitted dose curve at least 0.9, where 1 is the maximum; inactive = score below 0.9). Put shortly:
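High-content imaging of CellEvent Caspase 3/7 Green signal follows a six-hour exposure, with eight concentrations per chemical. MCF-7 cells grown in DMEM plus 10% fetal bovine serum; activity fitted in both directions against DMSO.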

Assay [14] can be described thus: CCTE_Harrill_HTTr_CellCount_MCF7: CCTE's Cell Proliferation Assessment for the High-Throughput Transcriptomics (HTTr) Platform, Harrill Lab (AID 2284012).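 Note: cells exposed to compound for six hours; intended direction is loss of nuclei count meaning fewer cells.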 The procedure, abridged:
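Cell count served as viability reporter: loss of Hoechst-stained nuclei, counted by high content imaging, marks decreased growth or survival. Exposure was 6 h in MCF-7 cells across eight concentrations, with DMSO as baseline.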

Assay [15] addresses rat Gamma-Aminobutyric Acid Type A Receptor BDZ, alpha 6 site (GABARa6), Gabra6 (gene 29708) (UniProt P30191). As to the kind of experiment: NVS_LGIC_rGABARa6: NovaScreen (NVS) Ligand-Gated Ion Channel Assay for rat Gamma-Aminobutyric Acid Type A Receptor BDZ, alpha 6 site (GABARa6) (AID 2283339). Put shortly: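 Actives from a 25 uM duplicate screen were retested in concentration series (max 50 uM). Specific radioligand displacement from rat cerebellar membranes was counted by filter-based scintillation at 1 h; DMSO served as baseline.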

Assay [16] addresses Norway rat Vesicular Monoamine Transporter (VMAT2), neurotransmitter transporter, Slc18a2 (gene 25549) (UniProt Q01827). As to the kind of experiment: NVS_TR_rVMAT2: NovaScreen (NVS) Transporter Assay for Norway rat Vesicular Monoamine Transporter (VMAT2), neurotransmitter transporter (AID 2283376).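 Note: actives lower the bound radioligand signal below the DMSO level.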 Put shortly:
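Using rat forebrain membranes, specific radioligand binding to VMAT2 was measured by filtration and scintillation counting after 1 hour. Chemicals screened at 25 uM in duplicate, actives retested in concentration series, DMSO baseline.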

Assay [17] has as its target Bile acid receptor (Homo sapiens) (UniProt Q96RI1). As to the kind of experiment: NVS_NR_hFXR_Agonist: NovaScreen (NVS) Nuclear Receptor Binding Assay for human Farnesoid X Receptor Agonism (FXR) (AID 2283347). Put shortly:
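Agonist-mode FXR assay read by time-resolved FRET 1 h after compound addition, using isolated human receptor protein without cells. Duplicate 25 uM single-point primary screen, concentration series for confirmed actives; DMSO as baseline.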

Assay [18] deals with mouse Estrogen Receptor alpha (Era), Esr1 (gene 13982) (UniProt P19785). As to the kind of experiment: NVS_NR_mERa: NovaScreen (NVS) Nuclear Receptor Binding Assay for mouse Estrogen Receptor alpha (Era) (AID 2283378).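 Note: hit means loss of bound radioligand signal relative to DMSO.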 Put shortly: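 Filter radiodetection of radioligand displacement from extracted receptor protein, measured 18 h post-dose. Single 25 uM concentration in duplicate initially, with concentration-series follow-up. Binding loss fitted relative to DMSO.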
mouse Estrogen Receptor alpha (Era), Esr1 (gene 13982), sequence (P19785 whole entry, looked up): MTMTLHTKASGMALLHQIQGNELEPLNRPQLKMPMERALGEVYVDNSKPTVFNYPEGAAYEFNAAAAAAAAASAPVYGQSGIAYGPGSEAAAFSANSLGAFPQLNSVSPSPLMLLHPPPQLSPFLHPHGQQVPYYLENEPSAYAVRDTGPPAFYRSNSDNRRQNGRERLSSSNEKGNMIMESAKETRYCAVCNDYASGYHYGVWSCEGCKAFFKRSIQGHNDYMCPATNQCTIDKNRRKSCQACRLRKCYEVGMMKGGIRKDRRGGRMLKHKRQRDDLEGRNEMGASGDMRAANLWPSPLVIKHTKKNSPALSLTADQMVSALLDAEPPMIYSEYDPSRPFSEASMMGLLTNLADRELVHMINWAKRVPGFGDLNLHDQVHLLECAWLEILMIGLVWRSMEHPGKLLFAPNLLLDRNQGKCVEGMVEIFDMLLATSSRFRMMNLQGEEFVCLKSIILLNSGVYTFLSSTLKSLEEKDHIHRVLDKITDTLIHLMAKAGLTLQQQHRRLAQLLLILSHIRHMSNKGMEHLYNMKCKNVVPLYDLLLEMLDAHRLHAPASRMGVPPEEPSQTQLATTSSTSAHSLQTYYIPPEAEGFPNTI

rat Gamma-Aminobutyric Acid Type A Receptor BDZ, alpha 6 site (GABARa6), Gabra6 (gene 29708), sequence (P30191 whole entry, looked up): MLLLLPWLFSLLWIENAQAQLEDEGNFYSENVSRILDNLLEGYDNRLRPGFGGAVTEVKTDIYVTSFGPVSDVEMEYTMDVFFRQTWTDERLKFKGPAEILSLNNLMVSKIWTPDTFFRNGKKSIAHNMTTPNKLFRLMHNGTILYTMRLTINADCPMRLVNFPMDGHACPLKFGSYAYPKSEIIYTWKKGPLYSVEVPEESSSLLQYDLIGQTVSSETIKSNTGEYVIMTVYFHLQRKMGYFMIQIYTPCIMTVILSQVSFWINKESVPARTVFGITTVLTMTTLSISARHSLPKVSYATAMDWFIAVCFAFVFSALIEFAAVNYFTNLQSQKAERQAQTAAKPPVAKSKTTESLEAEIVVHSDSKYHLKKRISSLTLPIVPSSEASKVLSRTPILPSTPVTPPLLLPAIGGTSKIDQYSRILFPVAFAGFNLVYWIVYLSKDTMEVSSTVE
Cellular tumor antigen p53 (Homo sapiens), sequence (P04637 whole entry, looked up): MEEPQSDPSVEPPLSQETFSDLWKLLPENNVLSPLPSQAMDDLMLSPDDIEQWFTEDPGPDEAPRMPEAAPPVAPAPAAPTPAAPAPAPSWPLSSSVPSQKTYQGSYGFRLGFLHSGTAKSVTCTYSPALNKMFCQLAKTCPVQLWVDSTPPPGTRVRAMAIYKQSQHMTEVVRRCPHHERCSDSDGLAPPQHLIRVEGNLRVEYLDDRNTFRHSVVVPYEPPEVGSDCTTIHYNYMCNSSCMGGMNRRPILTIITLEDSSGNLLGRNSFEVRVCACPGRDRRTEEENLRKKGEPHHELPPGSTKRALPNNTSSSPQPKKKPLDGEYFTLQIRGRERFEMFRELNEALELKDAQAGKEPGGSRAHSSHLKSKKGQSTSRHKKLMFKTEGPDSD
Norway rat Vesicular Monoamine Transporter (VMAT2), neurotransmitter transporter, Slc18a2 (gene 25549), sequence (Q01827 whole entry, looked up): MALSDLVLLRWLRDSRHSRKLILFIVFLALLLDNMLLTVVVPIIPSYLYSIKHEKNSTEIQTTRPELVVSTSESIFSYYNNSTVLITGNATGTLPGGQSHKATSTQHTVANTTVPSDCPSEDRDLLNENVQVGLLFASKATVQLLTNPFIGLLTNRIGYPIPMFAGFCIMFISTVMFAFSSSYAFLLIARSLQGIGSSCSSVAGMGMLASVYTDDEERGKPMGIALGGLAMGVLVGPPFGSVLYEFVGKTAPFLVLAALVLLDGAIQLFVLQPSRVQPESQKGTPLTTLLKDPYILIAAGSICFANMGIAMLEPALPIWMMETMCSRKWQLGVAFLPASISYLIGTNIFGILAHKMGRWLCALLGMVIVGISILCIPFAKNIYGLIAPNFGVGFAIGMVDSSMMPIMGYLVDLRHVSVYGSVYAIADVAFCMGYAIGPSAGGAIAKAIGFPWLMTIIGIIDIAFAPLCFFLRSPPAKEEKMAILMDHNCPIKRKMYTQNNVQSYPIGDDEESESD
bovine Estrogen Receptor (ER), ESR1 (gene 407238), sequence (P49884 whole entry, looked up): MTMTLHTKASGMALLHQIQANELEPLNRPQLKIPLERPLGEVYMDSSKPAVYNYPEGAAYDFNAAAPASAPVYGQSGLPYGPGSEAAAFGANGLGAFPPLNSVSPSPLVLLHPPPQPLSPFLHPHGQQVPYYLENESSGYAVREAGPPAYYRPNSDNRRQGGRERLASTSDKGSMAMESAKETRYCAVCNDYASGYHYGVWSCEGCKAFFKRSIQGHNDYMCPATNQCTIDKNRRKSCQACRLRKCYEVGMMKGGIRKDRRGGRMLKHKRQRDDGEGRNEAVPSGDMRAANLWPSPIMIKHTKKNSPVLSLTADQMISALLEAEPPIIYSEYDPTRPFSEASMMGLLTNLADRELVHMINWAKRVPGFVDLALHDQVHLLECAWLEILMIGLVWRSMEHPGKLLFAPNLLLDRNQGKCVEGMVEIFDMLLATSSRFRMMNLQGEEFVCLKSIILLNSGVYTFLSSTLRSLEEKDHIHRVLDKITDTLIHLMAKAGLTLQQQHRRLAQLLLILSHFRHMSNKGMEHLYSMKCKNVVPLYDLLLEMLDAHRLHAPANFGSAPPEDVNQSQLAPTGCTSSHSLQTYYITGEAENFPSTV
Bile acid receptor (Homo sapiens), sequence (Q96RI1 whole entry, looked up): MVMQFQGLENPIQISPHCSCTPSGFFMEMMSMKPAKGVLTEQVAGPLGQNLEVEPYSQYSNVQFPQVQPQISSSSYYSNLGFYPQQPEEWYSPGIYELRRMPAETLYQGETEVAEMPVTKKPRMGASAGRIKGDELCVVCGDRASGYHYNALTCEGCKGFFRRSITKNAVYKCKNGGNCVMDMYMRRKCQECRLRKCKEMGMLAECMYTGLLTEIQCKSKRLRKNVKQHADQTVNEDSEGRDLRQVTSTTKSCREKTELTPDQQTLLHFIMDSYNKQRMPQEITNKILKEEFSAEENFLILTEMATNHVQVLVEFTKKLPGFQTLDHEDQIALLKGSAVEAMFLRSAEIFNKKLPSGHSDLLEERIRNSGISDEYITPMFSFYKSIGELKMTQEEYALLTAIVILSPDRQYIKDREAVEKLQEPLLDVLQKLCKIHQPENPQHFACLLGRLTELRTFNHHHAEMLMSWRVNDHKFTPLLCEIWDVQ
Estrogen receptor (Homo sapiens), sequence (P03372 whole entry, looked up): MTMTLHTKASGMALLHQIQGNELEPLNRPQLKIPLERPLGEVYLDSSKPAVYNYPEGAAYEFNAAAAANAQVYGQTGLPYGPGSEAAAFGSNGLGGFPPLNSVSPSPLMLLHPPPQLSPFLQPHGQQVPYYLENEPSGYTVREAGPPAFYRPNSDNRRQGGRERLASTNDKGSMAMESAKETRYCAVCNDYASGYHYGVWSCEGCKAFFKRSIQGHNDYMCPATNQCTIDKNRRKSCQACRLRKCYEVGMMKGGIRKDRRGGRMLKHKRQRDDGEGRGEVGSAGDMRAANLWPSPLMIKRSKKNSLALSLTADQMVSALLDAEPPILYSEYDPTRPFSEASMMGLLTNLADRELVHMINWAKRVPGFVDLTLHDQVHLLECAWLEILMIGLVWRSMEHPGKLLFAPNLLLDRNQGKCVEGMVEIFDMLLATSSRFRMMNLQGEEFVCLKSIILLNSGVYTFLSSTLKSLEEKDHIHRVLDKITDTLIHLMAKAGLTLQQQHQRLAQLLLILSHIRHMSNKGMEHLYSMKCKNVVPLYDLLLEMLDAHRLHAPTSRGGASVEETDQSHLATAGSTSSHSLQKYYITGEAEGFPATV

Turning to `CNCc1ccc(NC(=O)c2c[nH]c3c2C(=O)CCC3)cc1`, the result in assay [1] was inactive.
`N#Cc1sc2c(=O)c3ccccc3c(=O)c=2sc1C#N`: the AC50 was 9.58 µM (active) in assay [2]; 10.3 µM (active) in [3]; 14.9 µM (active) in assay [4]; 0.333 µM (active) in assay [5]; 25.2 µM (active) in assay [6]; 52.2 µM (active) in assay [7]. Moreover, the AC50 was 8.76 µM (active) in assay [8]; 0.347 µM (active) in assay [9]; 7.3 µM (active) in assay [10]; 6.18 µM (active) in assay [11]; 11.1 µM (active) in assay [12]. Moreover, the result in assay [13] and in [14] was inactive.
For `COc1ccc(OC)c(N=Nc2c(O)ccc3ccccc23)c1`, the compound was classed as inactive in assay [15]. The AC50 in assay [16] is 0.107 µM (active).
Consider `CCCCOC(=O)[C@@H](C)Oc1ccc(Oc2ccc(C(F)(F)F)cn2)cc1`, for which the compound was called inactive in assay [17].
Turning to `Cc1ccc(C(C)C)c(O)c1`, the outcome in assay [15] was inactive.
Take `CS(=O)(=O)c1ccc(C2=C(c3ccccc3)C(=O)OC2)cc1`: the result in assay [15] was inactive. Besides, the AC50 in [16] was 12.5 µM (active).
Consider `CCCCCCCCCCCCCCCS(=O)(=O)Oc1ccccc1`, for which the outcome in assay [1] was inactive.
In the case of `OC(c1ccc(F)cc1)(c1cncnc1)c1ccccc1Cl` (stereo unspecified), the result in [2], in [18], in assay [5], in assay [6], in [8] and in assay [11] was inactive. Further, the result in [12], in [13] and in [14] was inactive. The AC50 in assay [3] was 21.2 µM (active).
In the case of `CCN(CCC#N)c1ccc(N=Nc2c(Cl)cc([N+](=O)[O-])cc2Cl)cc1`, the compound was called inactive in assay [17].
For `CN(C)C(=O)Nc1cccc(OC(=O)NC(C)(C)C)c1`, the result in [2], in [5], in assay [6] and in [7] was inactive.
`NC(=O)N1c2ccccc2C=Cc2ccccc21`: the compound was classed as inactive in assay [15].
On to `Cc1oc2c(NC(=O)c3c(Cl)cccc3Cl)cccc2c1C(C)(C)O`, for which the half-maximal activity concentration (AC50) in assay [16] was 11.9 µM (active).
As to `O=c1n(CC2CO2)c(=O)n(CC2CO2)c(=O)n1CC1CO1` (stereo unspecified), the compound was classed as inactive in assay [15].
As for `CN(c1nccc(=O)[nH]1)C1CCN(c2nc3ccccc3n2Cc2ccc(F)cc2)CC1`, the compound was called inactive in assay [16].
Consider `CCCCON=O`, for which the call in assay [4] and in assay [5] was inactive.
Regarding `N#CC(C#N)=NNc1cccc(Cl)c1`, the outcome in assay [18] and in [6] was inactive. In addition, the AC50 is 20.8 µM (active) in assay [4]; 2.66 µM (active) in [5]; 1.24 µM (active) in [7]; 6.28 µM (active) in assay [8]; 26.7 µM (active) in assay [9]; 46.1 µM (active) in assay [10]. The concentration at half-maximal activity (AC50) in [11] is 13.8 µM (active).
Regarding `CCCC(O)C(O)CO` (stereo unspecified), the compound was classed as inactive in assay [16].
The same measure, in the same setting: under `CCCCC(CC)C(=O)O` (stereo unspecified) stands “inactive”; under `CCOC(=O)C=Cc1ccccc1`, “inactive”.
As for `Cc1ccc(S(=O)(=O)C(I)I)cc1`, the AC50 in assay [16] is 1.19 µM (active).
As to `c1ccc(C[P+](c2ccccc2)(c2ccccc2)c2ccccc2)cc1`, the half-maximal activity concentration (AC50) in assay [16] was 16.7 µM (active).
Regarding `[Cl][Dy]([Cl])[Cl]`, in [16], the result was inactive.
Still for that read-out and setting: under `Nc1ccc(Oc2cccc(Oc3ccc(N)cc3)c2)cc1` stands “inactive”.
Consider `Cc1cc(F)ccc1-c1cc(N2CC[C@@H](O)[C@H]2CO)ncc1N(C)C(=O)C(C)(C)c1cc(C(F)(F)F)cc(C(F)(F)F)c1`, for which, in [16], the AC50 is 11.7 µM (active).
For the compound `C/C=C\C/C=C/CCCCCCCCOC(C)=O`, the compound was called inactive in assay [16].
Still for that read-out and setting: in the case of `CC(C)CCCCCCOC(=O)c1ccc(C(=O)OCCCCCCC(C)C)c(C(=O)OCCCCCCC(C)C)c1` it was “inactive”.

These data come from PubChem BioAssay (EPA / NIEHS).
